High-throughput results as filed in PubChem BioAssay.
A selection: hits, their analogues and other compounds. The true share with any hit is near 21%.
Pf growth 96h: Primary qHTS for delayed death inhibitors of the malarial parasite plastid, 96 hour incubation. P. falciparum luciferase reporter growth, 96 h. Potency, µM (top dose mostly 28.7 µM), for the others: at the top dose activity change, negative = inhibition, most hits filed as inhibitors. 6.9% of 320,000 active. AID 504834, 2011; note: potency is the fitted concentration of half-maximal effect; % is set by controls: 0 for no effect and ±100 for the full control effect
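Readout is luminescence from an integrated firefly luciferase in P. falciparum. Red cells, 2% hematocrit and 0.05% parasitemia final, were cultured with compound through two parasite generations (96 hours) at 37 C, 5% CO2.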
CHX counter: Cycloheximide Counterscreen for Small Molecule Inhibitors of Shiga Toxin | max response, % | 12% of 300,000 active | cell reporter, cycloheximide protein synthesis inhibition counterscreen | AID 2314, 2010; in the data active = max response mostly above about 13%, no sharp cut-off; inactive = mostly below about 14%; note: read at 38.3 µM for the half of the compounds with a filed dose; 0% is about no effect
Shiga inhibitor: A qHTS for Small Molecule Inhibitors of Shiga Toxin; Vero cells, Shiga toxin protein synthesis inhibition reporter; AID 2315, 2010; inhibition, % at 38.7 µM; 9.2% of 290,000 active; in the data active = inhibition mostly above about 28%, no sharp cut-off; inactive = mostly below about 43%; note: 0% is about no effect
Pf growth 48h: Primary qHTS for delayed death inhibitors of the malarial parasite plastid, 48 hour incubation | P. falciparum luciferase growth in erythrocytes, 48 h | Potency, µM (highest dose often 28.7 µM), for inactives: top-dose activity change, negative = inhibition, actives largely listed as inhibitors | AID 504832, 2011 | 5.9% of 310,000 active; note: potency is the fitted concentration of half-maximal effect; % is set by controls: 0 for no effect and ±100 for the full control effect
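Growth was read as firefly luciferase luminescence after a 48 h, 37 C, 5% CO2 exposure of compounds to reporter-bearing P. falciparum cultures (0.1% parasitemia, 2% hematocrit final) in Albumax-supplemented RPMI 1640.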
AMA1-RON2 inh: qHTS for Inhibitors of AMA1-RON; Towards Development of Antimalarial Drug Lead: Primary Screen; Potency, µM (top dose mostly 58.2 µM), inactives show top-dose activity change, negative = inhibition, actives largely listed as inhibitors; 0.2% of 360,000 active; AID 720542, 2013; AlphaScreen AMA1-biotinylated RON2 peptide binding;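 note: potency is the fitted concentration of half-maximal effect; 0% = vehicle wells and -100% = peptide control; nearly all actives have a fitted effect of over 45% in size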
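AMA1 (3D7) with his tag at 25 nM final met compounds first, then biotinylated RON2 peptide at 25 nM; detection used donor plus acceptor beads, 10 µg/mL apiece, read by AlphaScreen after 30 min at room temperature.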
HCV inh: qHTS Assay for Inhibitors of Hepatitis C Virus (HCV); 3.4% of 340,000 active; Potency, µM (top dose mostly 41.8 µM), for the others: top-dose activity change, negative = inhibition, hits mostly inhibitors; AID 651820, 2012; Huh7.5.1 HCVcc-Cre infection, luciferase reporter, 44 h; note: potency is the fitted concentration of half-maximal effect; % is set by controls: 0 for no effect and ±100 for the full control effect
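Infectious HCV cell culture screen: compound-treated cells (1,000/well, pre-plated 4 h) are infected with HCVcc-Cre at roughly 0.5 moi and grown 44 h. Infection is quantified by luciferase signal after 15 min substrate incubation at room temperature.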
Starred values were filed as active, the others as inactive; u = inconclusive; x = not tested or not shown; [ ] = another dose, or the depositor's remark. Unless noted, calls come from the whole dose curve; as a rule, active = well fitted curve in the direction sought with a large enough effect; inconclusive = small, poorly fitted or top-dose-only effect, or another doubt; inactive = no such curve, though single readings can be large; an effect the other way counts as inactive or inconclusive.

SMILES | Pf growth 96h | CHX counter | Shiga inhibitor | Pf growth 48h | AMA1-RON2 inh | HCV inh
CCc1c(C)nc2cc(-c3cccc(Br)c3)[nH]n2c1=O | 0% | 38* | 80* | u | 4% | u
CCC(CC)C(=O)Nc1cc(NC(=O)C(CC)CC)cc(C(=O)O)c1 | x | -1 | -3 | 7% | 16% | -9%
O=C(Nc1ccc(Cl)cc1C(=O)N1CCOCC1)c1ccco1 | u | -3 | -6 | 17% | 16% | 9%
O=C(CSc1nc2ccccc2[nH]1)Nc1ccc(F)cc1 | -8% | -6 | 3 | x | 6% | -20%
CC(=O)Nc1ccccc1OCC(=O)c1ccc2c(c1)OCO2 | 50% | 43* | 79* | 123% | 3% | u
Cc1ccc(OCC(=O)Nc2ccncc2)c(C)c1 | -5% | 20* | 23 | 31% | 0% | u
FC(F)Sc1ccc(N=C2NN=C(c3ccc4c(c3)OCCO4)CS2)cc1 | u | 25* | 47* | u | 18% | 10µM*
CC1Cc2cc(/C(O)=C3/C(=O)C(=O)N(CCCn4ccnc4)C3c3ccncc3)ccc2O1 (configuration not stated) | 31% | 1 | 14 | 7% | -18% | 5%
CC(=O)c1ccccc1NS(C)(=O)=O | 20% | 7 | -2 | 0% | -17% | -7%
Cc1ccc2nc3sc(C(=O)Nc4c(C)[nH]c(=O)[nH]c4=O)c(N)c3cc2c1 | 8.3µM* | 31* | 24 | 35% | 26% | 4%
CC1CCCCC12NC(=O)N(CC(=O)c1ccc(Cl)s1)C2=O (configuration not stated) | -8% | -4 | 1 | -9% | 19% | -6%
COc1ccc(N2CCN(Cc3cc(=O)c(OCC(=O)NC4CCCC4)co3)CC2)cc1 | u | x | x | u | -11% | -4%
CS(=O)(=O)c1ccc(Cl)c(NC(=O)CN2C(=O)C3CCCCC3C2=O)c1 (configuration not stated) | 52% | x | x | 6% | -10% | 23%
CC(=O)c1cccc(NC(=O)C2(c3ccccc3)CC2(Cl)Cl)c1 (configuration not stated) | -42% | 9 | -9 | u | -12% | 9%
O=C(OCc1ccc([N+](=O)[O-])cc1)c1cc([N+](=O)[O-])ccc1N1CCOCC1 | u | x | x | u | -26% | 4.5µM*
CCOc1ccccc1C(=O)Nc1cccc2ccccc12 | 80% | 10 | -5 | -8% | 8% | u
Cn1c(=O)c2cc(S(=O)(=O)Nc3ccc4c(c3)OCO4)ccc2n(C)c1=O | x | -2 | 8 | u | 6% | u
CCOc1ccccc1CNC(=O)Cn1ccc2cc(S(=O)(=O)N3CCCC3)ccc21 | 13µM* | 0 | -7 | u | 4% | u
CC12C=CC(=O)C=C1[C@@H](F)CC1C2C(O)CC2(C)C1CC[C@]2(O)C(=O)CO (some centres not stated) | u | 3 | 33 | -19% | x | x
COc1ccccc1N1C(=O)S/C(=C\c2ccc(C)s2)C1=O | -27% | 22* | 28* | 30% | 6% | -19%
Cc1cc(C(=O)CN2C(=O)NC3(CCCCC3)C2=O)c(C)n1Cc1ccco1 | 4% | 41* | 89* | 56% | -16% | -13%
O=C(NCCN1CCOCC1)C1(C(F)(F)F)CC(CCCO)CCCO1 (configuration not stated) | x | -2 | -4 | x | x | x
C#CC(=O)N(c1ccc(OC)cc1OC)C(C(=O)NC1CCCC1)c1cccs1 (configuration not stated) | -35% | -2 | -5 | 3% | -19% | 1.3µM*
O=C(Nc1cccc(Cl)c1)C1C2C=CC3(O2)C1C(=O)N(CCN1CCCCC1)C3C(=O)NC1CCCCC1 (configuration not stated) | 5.2µM* | -5 | 12 | u | -4% | -6%
COCC(=O)N(Cc1cc2cc(C)ccc2[nH]c1=O)c1ccccc1 | u | 12* | 22 | 46% | 0% | 1%
SMILES | Pf growth 96h | CHX counter | Shiga inhibitor | Pf growth 48h | AMA1-RON2 inh | HCV inh
c1ccc(CSc2nnc(-c3cccs3)o2)cc1 | u | 46* | 101* | 114% | 16% | -1%
CN1CCN(c2ncnc3c2ncn3[C@H]2CN(Cc3ccc(C(=O)O)cc3)C[C@@H](CO)O2)CC1 | x | x | x | x | 3% | x
COc1ccc(CC(=O)Nc2cccnc2)cc1 | u | -4 | -15 | 11% | -7% | 7%
CCN1C(=NCCc2c[nH]c3ccccc23)N[C@@H](c2ccccc2)C(C(=O)OC)=C1C | 1% | 2 | -3 | 13µM* | x | x
CC(=O)Nc1sc2c(c1C(N)=O)CCCC2 | 4% | -8 | -19 | 8% | 4% | -5%
CCOC(=O)C1(Cc2ccccc2Cl)CCN(S(=O)(=O)N(C)C)CC1 | -18% | 6 | 14 | -21% | -2% | 4%
Cc1ccc(NC(=O)c2ccc(OCc3c(C)noc3C)cc2)cc1C | x | x | x | x | -6% | 4.5µM*
CCC(C)NC(=O)Cn1ccc2cc(S(=O)(=O)N3CCCCCC3)ccc21 (configuration not stated) | u | 3 | -11 | -3% | 7% | 1%
COC(=O)c1onc(-c2ccccc2)c1C(=O)OC | 9%[5.75 µM] | -1 | -2 | 13% | 2% | 26%
COc1ccc(NC(=O)/C=C/c2ccc3c(c2)OCO3)cc1 | 89% | 48* | 78* | 82% | -5% | 15%
Cc1ccc(NC(=O)/C(C#N)=C/c2cc(C)n(-c3ccc(N4CCOCC4)c([N+](=O)[O-])c3)c2C)c(C)c1 | 12µM* | -2 | -11 | u | 0% | u
COc1ccc(Cl)cc1S(=O)(=O)NCc1ccncc1 | 5% | 4 | -12 | -4% | -1% | x
COc1cc(OC)cc(-c2c(-c3cccs3)c3cc(-c4cccc5[nH]ccc45)ccc3n2C)c1 | u | x | x | 2.3µM* | -10% | u
CN(C(=O)CSc1nc2ccc(Cl)cc2[nH]1)C1CCS(=O)(=O)C1 (configuration not stated) | x | x | x | x | 11% | 10%
CN(C)/C=N/C(=S)Nc1ccc(Cl)c(Cl)c1 | -11% | 40* | 111* | -2% | 40% | -27%
CC(C)(C)c1ccc(C(=O)NCC2CCCN2S(=O)(=O)c2ccccc2)cc1 (configuration not stated) | 13µM* | x | x | 9.3µM* | 0% | u
CC1(C(=O)NS(=O)(=O)c2cccc(OC(F)F)c2)CCN1C(=O)C1CCCCC1 (configuration not stated) | x | x | x | x | -11% | x
CCOC(=O)C1CCN(C(=O)Cn2nc(C)n3c(cc4cc(F)ccc43)c2=O)CC1 | 42% | -3 | 1 | 4% | 3% | 1%
CCCN1CCC(Oc2cccc(C(=O)NCCc3ccccc3)c2)CC1 | 0% | 56* | 72* | u | -19% | 24%
CCOc1ccc(C(=O)NCC(c2cccs2)N(C)C)cc1 (configuration not stated) | u | 35* | 28* | 16% | -7% | -1%
